Assay outcomes (PubChem BioAssay)
Hits are enriched below; roughly 5.2% of the tested compounds scored in any of these assays.
Tau fibril FP: blocks human tau fibril formation measured by polarization; 280,000 compounds, 0.39% hits; Potency, µM (doses to about 57.7 µM), most hits filed as inhibitors; AID 1468; K18 P301L tau heparin fibrillization, Alexa594 FP, 6 h; note: nearly all actives have a fitted effect of over 55% in size
Target sequence (P10636 561-689 P618L limits assumed): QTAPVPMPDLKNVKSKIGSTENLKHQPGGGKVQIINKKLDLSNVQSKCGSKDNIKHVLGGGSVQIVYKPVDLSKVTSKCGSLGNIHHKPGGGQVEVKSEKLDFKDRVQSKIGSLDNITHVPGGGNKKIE
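Compound effects on tau fibrillization are measured by Alexa 594 fluorescence polarization (ex 555, em 632 nm). K18 P301L tau is used at 15 uM with 0.24 uM labeled tracer, and 20 uM heparin induces aggregation over 6 hr at 37 C.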
Tau fluor cs: counter-screen for tau fibril formation inhibitors; tau K18 P301L Alexa594 fluorescence, heparin fibrillization; Potency, µM (top dose mostly 57.7 µM); 280,000 compounds, 0.93% hits; note: nearly all actives have a fitted effect of over 55% in size
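Human K18 P301L tau (15 uM unlabeled plus 0.24 uM Alexa 594-labeled, final) in 100 mM sodium acetate pH 7 was mixed with compound and 20 uM heparin and incubated 6 hr at 37 C.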
Sfp inh: inhibitors of Bacillus subtilis Sfp phosphopantetheinyl transferase | Q9F4F7 | Biochemical Sfp PPTase activity, qHTS | Potency, µM, actives largely listed as inhibitors | 310,000 compounds, 3.5% hits | AID 1490;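 note: the enzyme is Sfp with the accession as filed and its product quenches rhodamine fluorescence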
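Buffer: 50 mM Hepes-Na pH 7.6, 10 mM MgCl2, 0.01% Nonidet P-40, 0.01% BSA. Enzyme 15 nM, pre-exposed to compound 15 min; substrates then added and fluorescence change tracked over 30 min.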
Tau ThT inhib: tau fibrillization inhibition (ThT binding). recombinant tau K18 P301L (four-repeat tau fragment), heparin-induced fibrillization, ThT fluorescence. Potency, µM (titrated, usually from 57.4 µM), actives largely listed as inhibitors. 270,000 compounds, 2.1% hits; note: nearly all actives have a fitted effect of over 55% in size
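K18 P301L tau (15 uM + 0.24 uM Alexa 594-tagged), heparin 20 uM, NaOAc pH 7, 6 h 37 C; ThT 30 uM, 1 h RT, ex 450/em 510 nm.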
FBPA coupling cs: inhibits coupling enzyme system, counter-screen for aldolase hits; coupling enzyme system counterscreen, AmpLite Red fluorescence; activity change, negative = inhibition, % at 58.2 µM, hits read low; 290,000 compounds, 0.67% hits; in the data active = activity change below about -30%
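Activity here indicates interference with the coupling reaction, not aldolase inhibition. Compounds at 57.5 uM final met coupling enzymes for 10 min at RT; substrate and AmpLite Red detection followed, with a 525/598 nm fluorescence read after 20 min.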
Numbers stand for hits; ! = not confirmed by another sample; [ ] = dose if it differs, or a comment. Unless noted, calls come from the whole dose curve; as a rule, active = well fitted curve in the direction sought with a large enough effect; inconclusive = small, poorly fitted or top-dose-only effect, or another doubt; inactive = no such curve, though single readings can be large; an effect the other way counts as inactive or inconclusive.

`COc1cc(N)c(Cl)cc1C(=O)N[C@H]1CCN(CCCOc2ccc(F)cc2)C[C@@H]1OC` gave Tau fibril FP inactive, Tau fluor cs inactive, Sfp inh inactive, Tau ThT inhib inactive and FBPA coupling cs inactive.
For Cc1cc(C)c2[nH]c(=O)c(C(c3nnnn3CC3CCCO3)N3CCCC(C)C3)cc2c1 (stereo not drawn) the results were Tau fibril FP inconclusive, Tau fluor cs inactive, Sfp inh 22µM, Tau ThT inhib 32µM and FBPA coupling cs inactive.
`Cn1cccc1-c1nc2ccc(NC(=O)c3ccc([N+](=O)[O-])cc3)cc2[nH]1` gave Tau fibril FP inactive, Tau fluor cs inconclusive, Sfp inh inactive, Tau ThT inhib 1.26µM and FBPA coupling cs inactive.
Screening CN1C(=O)/C(=C/c2ccc(-c3ccccc3[N+](=O)[O-])o2)SC1=Nc1ccc(Cl)c(C(=O)O)c1 returned Tau fibril FP inactive, Tau fluor cs inactive, Sfp inh 14µM, Tau ThT inhib 14µM and FBPA coupling cs inactive.
`Cc1ccc(CNC(=O)c2cc(NS(=O)(=O)c3ccc(C)cc3)ccn2)cc1` gave Tau fibril FP inactive, Tau fluor cs inactive and Tau ThT inhib inactive.
O=c1cc(-c2ccc(O)cc2)oc2c(O)c(O)c(O)c(O)c12 was read as Tau fibril FP inconclusive, Tau fluor cs inconclusive, Sfp inh 4.47µM, Tau ThT inhib 14.1µM and FBPA coupling cs -66.3.
For Cc1ccc2[nH]c(CSc3nnc(NC(=O)COc4ccc(F)cc4)s3)cc(=O)c2c1 the results were Tau fibril FP inconclusive, Tau fluor cs inactive and Tau ThT inhib inactive.
For O=C(CNCCC1=CCCCC1)Nc1ccc(N2CCCCCC2)cc1 the results were Tau fibril FP inactive, Tau fluor cs inactive, Sfp inh 16µM, Tau ThT inhib inconclusive and FBPA coupling cs inactive.
For COc1ccc(S(=O)(=O)NCc2ccc3c(c2)CCN3C(=O)c2ccc(C)cc2)cc1Cl the results were Tau fibril FP inactive, Tau fluor cs inactive and Tau ThT inhib inactive.
Screening CCC(=O)NC1=C(Cl)C(=O)C(NC(=O)CC)=C(Cl)C1=O returned Tau fibril FP 3.5µM, Tau fluor cs inconclusive, Sfp inh 0.56µM, Tau ThT inhib 2µM and FBPA coupling cs -90.
Screening O=S(=O)(O)c1ccc2c(c1)-c1nc-2nc2[nH]c(nc3nc(nc4[nH]c(n1)c1ccc(S(=O)(=O)O)cc41)-c1ccc(S(=O)(=O)O)cc1-3)c1ccc(S(=O)(=O)O)cc21 returned Sfp inh inconclusive and FBPA coupling cs inactive.
`O=C(O)Cc1sc(N/N=C\c2ccncc2)nc1-c1ccccc1` gave Tau fibril FP inconclusive, Tau fluor cs inactive, Sfp inh 28.2µM, Tau ThT inhib inconclusive and FBPA coupling cs inactive.
`N#Cc1cc2cc3c(cc2nc1N1CCCCC1)OCCO3` gave Tau fibril FP inactive, Tau fluor cs inactive, Sfp inh 28µM, Tau ThT inhib inactive and FBPA coupling cs inactive.
Screening COc1cccc(-c2ccc3ncnc(NCCc4c[nH]c5ccc(OC)cc45)c3c2)c1 returned Sfp inh inactive and FBPA coupling cs inactive.
Cc1ncc(CN2CCCC(C(=O)Nc3ccc(-c4ccco4)cc3)C2)cn1 (stereo not drawn) was read as Sfp inh 32µM.
`CC(C)COC[C@H](CN(Cc1ccccc1)c1ccccc1)N1CCCC1` gave Sfp inh inactive and FBPA coupling cs inactive.
Screening CCN(Cc1ccccc1)c1ccc(/C=N/NS(=O)(=O)c2ccc(C)c([N+](=O)[O-])c2)cc1 returned Tau fibril FP inconclusive, Tau fluor cs 7.08µM[quencher], Sfp inh inconclusive, Tau ThT inhib inconclusive and FBPA coupling cs inactive.
Screening O=C(NCSc1ccncn1)c1ccccc1 returned Tau fibril FP inactive, Tau fluor cs inactive, Sfp inh 20µM, Tau ThT inhib inactive and FBPA coupling cs inactive.
For Cc1noc(NS(=O)(=O)c2ccc(NC(=O)COc3ccccc3Br)cc2)c1C the results were Tau fibril FP inactive, Tau fluor cs inactive and Tau ThT inhib inactive.
For COC(=O)c1ccc(CSc2ccc3nnc(-c4cccc(F)c4)n3n2)o1 the results were Tau fibril FP inactive, Tau fluor cs inactive, Sfp inh 50µM, Tau ThT inhib inactive and FBPA coupling cs inactive.
CC(C)Oc1ccc(CNC(=O)c2ccc3nc(Cc4ccccc4)oc3c2)cc1 was read as Tau fibril FP inactive, Tau fluor cs inactive and Tau ThT inhib inactive.
`Cc1ccc(Cl)cc1NS(=O)(=O)c1ccc2oc(=O)c3ncn(C)c3c2c1` gave Tau fibril FP inactive, Tau fluor cs inactive and Tau ThT inhib inactive.
For O=C(Nc1ccccc1)N1CCCC2(CCN(C(=O)c3csnn3)CC2)C1 the results were Sfp inh inactive and FBPA coupling cs inactive.
Screening Cc1ccc2c(c1)C1(C=CC(=O)C=C1)CC(=O)N2C returned Sfp inh inactive and FBPA coupling cs inactive.
Screening Cc1c(/C=N/Nc2ccc(F)cc2)c(O)n(C)c(=O)c1C#N returned Tau fibril FP inconclusive, Tau fluor cs inactive, Sfp inh inactive, Tau ThT inhib 14µM and FBPA coupling cs inactive.
For CCOC(=O)c1c(C2COc3ccccc3O2)csc1NC(=O)c1ccccc1 (stereo not drawn) the results were Tau fibril FP inactive, Tau fluor cs inactive, Sfp inh inactive, Tau ThT inhib inactive and FBPA coupling cs inactive.
Screening CC1Cc2cc(/C(O)=C3/C(=O)C(=O)N(CCCn4ccnc4)C3c3ccco3)ccc2O1 (stereo not drawn) returned Tau fibril FP inactive, Tau fluor cs inactive, Sfp inh inactive, Tau ThT inhib inactive and FBPA coupling cs inactive.
`CC(=O)[C@@]1(O)CC[C@H]2[C@H]3C[C@@H](C)C4=CC(=O)C=C[C@]4(C)[C@@]3(F)[C@@H](O)C[C@]21C` gave Sfp inh inactive and FBPA coupling cs inactive.
For Cn1cc(C=C2C(=O)Nc3cccnc32)c2ccccc21 the results were Tau fibril FP inactive, Tau fluor cs inconclusive, Sfp inh inconclusive, Tau ThT inhib 10µM and FBPA coupling cs inactive.
O=C(NC(=S)N1CCCc2ccccc21)c1ccc(Cl)cc1 was read as Tau fibril FP inactive, Tau fluor cs inactive, Sfp inh 22.4µM, Tau ThT inhib inactive and FBPA coupling cs inactive.
Screening CC1CCN(C2=C(NS(=O)(=O)c3ccc(Cl)cc3)C(=O)c3ccccc3C2=O)CC1 returned Tau fibril FP inactive, Tau fluor cs inconclusive, Sfp inh inactive, Tau ThT inhib inconclusive and FBPA coupling cs -34.
For O=C(Nc1ccc(OC(F)F)c(Cl)c1)C(c1ccccc1)c1ccccc1 the results were Tau fibril FP 28µM, Tau fluor cs inconclusive, Sfp inh inactive, Tau ThT inhib inactive and FBPA coupling cs inactive.
Screening CN(C)/C=N/C(=S)Nc1ccccc1Cl returned Tau fibril FP inactive, Tau fluor cs inactive, Sfp inh 50µM, Tau ThT inhib inactive and FBPA coupling cs inactive.
For O=C(Cn1cc(S(=O)(=O)Cc2ccccc2)c2ccccc21)N1CCOCC1 the results were Sfp inh inactive.
Screening O=C(NC(=S)N1CCCc2ccccc21)c1ccccc1 returned Tau fibril FP inactive, Tau fluor cs inactive, Sfp inh inactive, Tau ThT inhib inconclusive and FBPA coupling cs inactive.
